For experiment [1], the target named is Thyrotropin receptor (Homo sapiens) (UniProt P16473). The experiment can be described thus: qHTS assay to identify small molecule antagonists of the thyroid stimulating hormone receptor (TSHR) signaling pathway (AID 1259385; calls by dose curve; also: nearly all actives have a fitted effect of over 20% in size). The essentials: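 Antagonist mode: compound-treated TSHR-expressing HEK293 cells were stimulated with 1.5 ng/mL TSH (final) in presence of Ro20-1724 for 30 min at RT. HTRF cAMP detection after 1 h; each compound tested at 15 concentrations, triplicate.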
Thyrotropin receptor (Homo sapiens), sequence (P16473 whole entry, looked up): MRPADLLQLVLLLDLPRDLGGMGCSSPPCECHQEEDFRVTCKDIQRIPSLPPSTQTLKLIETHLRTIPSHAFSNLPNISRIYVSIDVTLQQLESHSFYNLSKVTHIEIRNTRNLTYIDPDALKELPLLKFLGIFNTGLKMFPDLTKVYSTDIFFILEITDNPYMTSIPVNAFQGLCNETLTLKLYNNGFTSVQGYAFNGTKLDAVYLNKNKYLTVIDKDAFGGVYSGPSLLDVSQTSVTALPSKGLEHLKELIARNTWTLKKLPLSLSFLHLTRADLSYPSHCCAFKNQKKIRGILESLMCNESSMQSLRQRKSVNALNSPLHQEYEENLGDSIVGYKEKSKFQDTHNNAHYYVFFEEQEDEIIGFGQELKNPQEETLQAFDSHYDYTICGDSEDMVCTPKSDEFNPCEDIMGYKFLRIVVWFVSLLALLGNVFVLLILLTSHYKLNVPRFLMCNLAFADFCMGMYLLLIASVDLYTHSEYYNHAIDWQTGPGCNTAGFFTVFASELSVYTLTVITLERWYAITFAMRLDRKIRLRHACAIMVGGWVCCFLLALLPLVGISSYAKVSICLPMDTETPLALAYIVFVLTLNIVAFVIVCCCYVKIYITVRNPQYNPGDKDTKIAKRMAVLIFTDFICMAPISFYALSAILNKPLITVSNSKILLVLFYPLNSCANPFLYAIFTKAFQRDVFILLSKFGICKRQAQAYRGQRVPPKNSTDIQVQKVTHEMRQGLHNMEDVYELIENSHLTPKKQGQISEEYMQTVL

Experiment [2] can be described thus: qHTS assay to identify small molecule agonists of the estrogen receptor alpha (ER-alpha) signaling pathway in the presence of an antagonist - cell viability counter screen (AID 1259386).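 Also: cells exposed to compounds for 22 h at 37 °C before the viability read; nearly all actives have a fitted effect of over 30% in size.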 Also: potency is read from the fitted curve at half-maximal effect. The essentials: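 The test measures whether compounds kill ER-alpha reporter cells (VM7Luc4E2) under antagonist co-treatment (ICI-182,780, 10.0nM). Fluorescence from CellTiter-Fluor is read after a 22hr exposure.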
Background: Quantitative high-throughput screening tests each substance at several concentrations.

Experiment [3] has as its target Progesterone receptor (Homo sapiens) (UniProt P06401). Briefly: qHTS assay to identify small molecule agonists of the progesterone receptor (PR) signaling pathway (AID 1346784; calls by dose curve; also: nearly all actives have a fitted effect of over 30% in size). Put shortly: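 Using charcoal-stripped serum (2%) to limit endogenous steroids, PR-UAS-bla HEK 293T cells received compounds for 16 hr at 37C after 6 hr plating; beta-lactamase FRET fluorescence was recorded following 2 hr substrate loading at room temperature.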

The target is the same in experiment [4]. The experiment can be described thus: qHTS assay to identify small molecule antagonists of the progesterone receptor (PR) signaling pathway (AID 1346795; active = well fitted inhibition curve with a large enough effect in the signal ratio in the repeat runs, not every such curve was filed as active; the % refers to the signal ratio). Put shortly:
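Inhibition of R5020-induced (1 nM final) beta-lactamase reporter signal in PR-UAS-bla HEK293T cells was scored by FRET fluorescence after overnight (16 hr) compound treatment.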

Experiment [5] can be described thus: qHTS assay to identify small molecule antagonists of the progesterone receptor (PR) signaling pathway - cell viability counter screen (AID 1346798). Also: series mostly up to about 92 µM; nearly all actives have a fitted effect of over 50% in size. Put shortly: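 ATP content as viability readout: CellTiter-Glo luminescence, 30 min room temperature, in PR-UAS-bla HEK293T cells after 16 hr compound/R5020 treatment at 37C and 5% CO2.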
The nature of experiment [6]: qHTS assay to identify small molecule agonists of the progesterone receptor (PR) signaling pathway - cell viability counter screen (AID 1346799; calls by dose curve; also: nearly all actives have a fitted effect of over 45% in size). Put shortly:
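Cytotoxicity in PR-bla HEK293T cells: 16 h compound, 37C; CellTiter-Glo added post-FRET read; luminescence after 30 min RT.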

A short description of experiment [7]: qHTS assay to identify small molecule agonists of the TGF-beta/Smad signaling pathway - cell viability counter screen (AID 1346829). Also: top concentration of the series differs between compounds; nearly all actives have a fitted effect of over 45% in size. The essentials: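 Here the cytotoxicity of library compounds is measured in SBE-bla HEK 293T cells treated for 5 hr, using CellTiter-Glo added to wells already read for the beta-lactamase reporter.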
Experiment [8] in a line: qHTS assay to identify small molecule agonists of the TGF-beta/Smad signaling pathway (AID 1346859; active = well fitted activation curve with a large enough effect in the signal ratio in the repeat runs, not every such curve was filed as active; the % refers to the signal ratio; also: series mostly up to about 77 µM). Put shortly:
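Stable Smad binding element-beta-lactamase HEK 293T cells; 5 hr compound exposure at 37 C under 5% CO2; 2 hr room-temperature substrate step; fluorescence excited at 405 nm, collected at 460 nm and 530 nm.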

For experiment [9], the target named is Thyrotropin-releasing hormone receptor (Homo sapiens) (UniProt P34981). Briefly: qHTS assay to identify small molecule antagonists of the thyrotropin-releasing hormone receptor (TRHR) signaling pathway (AID 1346877; active = well fitted inhibition curve with a large enough effect in the repeat runs, not every such curve was filed as active; also: series mostly up to about 51 µM). The essentials:
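Overnight-plated (18 h, 37 °C) HEK293 cells expressing TRHR were dye-loaded 2 h, treated with compound, then stimulated with TRH at 1 nM final. Fluorescence intensity was captured every second for 3 min.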

The target is the same in experiment [10]. The experiment can be described thus: qHTS assay to identify small molecule agonists of the thyrotropin-releasing hormone receptor (TRHR) signaling pathway (AID 1346891; calls by dose curve;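 also: HEK293 cells expressing TRHR with calcium dye readout; series mostly up to about 58 µM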). The essentials:
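In 1536-format, 1500 TRHR-Hek293 cells per well grew 18 h, took up calcium dye for 2 h at 37 °C, received compound, and were read kinetically; 15-point titrations, triplicates.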

Experiment [11] is described as follows: Caspase-3/7 induction in HepG2 cells by small molecules, qHTS assay (AID 1346978). Also: nearly all actives have a fitted effect of over 15% in size. Put shortly:
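Caspase-3/7 induction was measured by Caspase-Glo 3/7 luminescence (30 min, room temperature) after a 17 hr compound exposure of wild-type HepG2 cells seeded at 2,000 per well and pre-incubated 5 hr.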

The nature of experiment [12]: Caspase-3/7 induction in CHO-K1 cells by small molecules, qHTS cell viability counter screen (AID 1346979). Also: nearly all actives have a fitted effect of over 35% in size. Also: potency is read from the fitted curve at half-maximal effect. Put shortly: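 To flag cytotoxic compounds, treated CHO-K1 wild-type cells were given CellTiter-Fluor at 16hr and read fluorescently after 1hr at 37C; the caspase-3/7 luminescence was measured in these same wells.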
Experiment [13] is described as follows: Caspase-3/7 induction in HepG2 cells by small molecules, qHTS cell viability counter screen (AID 1346981). Also: series mostly up to about 92 µM; nearly all actives have a fitted effect of over 30% in size. Put shortly: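 Treatment of HepG2 cells with DMSO-delivered compounds ran 16 hr at 37 C following a 5-hr pre-incubation of 2,000 cells/well. CellTiter-Fluor fluorescence, read after 1 hr, served as the viability measure in a qHTS format.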
Experiment [14] deals with Nuclear receptor subfamily 1 group I member 2 (Homo sapiens) (UniProt O75469). The experiment can be described thus: Human pregnane X receptor (PXR) small molecule agonists, qHTS assay (AID 1346982). Also: nearly all actives have a fitted effect of over 35% in size. Put shortly: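 Stable HepG2 line reporting PXR-mediated CYP3A4 expression via luciferase. Treatment: 24 hr with compounds in DMSO at 37 C. Detection: ONE-Glo luminescence.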
Nuclear receptor subfamily 1 group I member 2 (Homo sapiens), sequence (O75469 whole entry, looked up): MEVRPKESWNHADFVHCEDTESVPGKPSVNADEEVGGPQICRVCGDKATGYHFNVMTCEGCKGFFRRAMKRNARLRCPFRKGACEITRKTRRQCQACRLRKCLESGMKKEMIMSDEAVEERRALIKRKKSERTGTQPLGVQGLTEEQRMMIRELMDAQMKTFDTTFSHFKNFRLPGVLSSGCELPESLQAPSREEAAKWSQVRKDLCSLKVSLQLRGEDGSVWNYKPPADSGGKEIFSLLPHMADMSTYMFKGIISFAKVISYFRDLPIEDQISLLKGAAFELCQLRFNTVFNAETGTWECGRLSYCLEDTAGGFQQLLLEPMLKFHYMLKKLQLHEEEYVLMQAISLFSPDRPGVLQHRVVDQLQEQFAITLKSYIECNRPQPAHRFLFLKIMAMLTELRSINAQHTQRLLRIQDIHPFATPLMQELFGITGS

The nature of experiment [15]: Human pregnane X receptor (PXR) small molecule agonists, qHTS cell viability counter screen (AID 1346977). Also: nearly all actives have a fitted effect of over 50% in size. Also: potency is read from the fitted curve at half-maximal effect. The essentials:
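Readout is CellTiter-Fluor fluorescence from PXR-Luc HepG2 cells. Plated cells rested 5hr, then were treated with compounds for 24hr at 37C and 5% CO2, with reagent present during the last hour.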

Experiment [16] in a line: qHTS assay to identify small molecule antagonists of the TGF-beta/Smad signaling pathway - cell viability counter screen (AID 1346824). Also: nearly all actives have a fitted effect of over 50% in size. The essentials:
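Cytotoxicity counter-screen run in the same wells as the beta-lactamase Smad reporter read: CellTiter-Glo luminescence after 30 min at room temperature. HEK 293T SBE-bla cells had 5 hr compound exposure at 37 C with TGF-beta1 (0.25 ng/mL stock).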

Experiment [17] can be described thus: Caspase-3/7 induction in CHO-K1 cells by small molecules, qHTS assay (AID 1346980). Also: nearly all actives have a fitted effect of over 15% in size. The essentials: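 Luminescent Caspase-Glo 3/7 read (30min, room temperature) quantified apoptosis induction. Cells were wild-type CHO-K1, treated with compound for 17hr at 37 C and 5% CO2.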
Experiment [18] has as its target Nuclear receptor subfamily 1 group I member 2 (Rattus norvegicus) (UniProt Q9R1A7). The experiment can be described thus: Rat pregnane X receptor (rPXR) activation by small molecules, qHTS assay (AID 1346983). Also: nearly all actives have a fitted effect of over 20% in size. Conditions: rPXR luciferase reporter cells, One-Glo luminescence, 24 h; max activation: stronger effect = higher value. The essentials:
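Luminescent readout (One-Glo luciferase, 30 min room temperature) followed 24 hr compound treatment at 37 C of rPXR cells plated 2,000 per well and preincubated 5hr; qHTS format with compounds delivered in DMSO.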

The target in experiment [19] is Nuclear receptor subfamily 1 group I member 2 (Homo sapiens) (UniProt O75469). Briefly: Human pregnane X receptor (PXR) activation by small molecules, qHTS assay (AID 1346985). Also: nearly all actives have a fitted effect of over 40% in size. The essentials:
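DPX-2 cells (HepG2 co-transfected with a PXR response element and a CYP3A4-promoter luciferase construct) were seeded at 2,000 per well, rested 5 hr at 37C, then exposed to DMSO-dissolved compounds for 24 hr. Activation was read as luciferase luminescence.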

Records with an inconclusive call do not appear. Some structures have more than one record in an assay (separate samples or runs), and their calls can disagree. The source made the active and inactive calls. Unless noted, calls follow the shape of the dose curve; as a rule, active = well fitted curve in the direction sought with a large enough effect in the repeat runs; inconclusive = weak or mixed curves; inactive = no such curve, though single readings can be large; an effect the other way counts as inactive or inconclusive.
% is scaled to controls: 0 for no effect and ±100 for the full control effect.

Thyrotropin-releasing hormone receptor (Homo sapiens), sequence (P34981 whole entry, looked up): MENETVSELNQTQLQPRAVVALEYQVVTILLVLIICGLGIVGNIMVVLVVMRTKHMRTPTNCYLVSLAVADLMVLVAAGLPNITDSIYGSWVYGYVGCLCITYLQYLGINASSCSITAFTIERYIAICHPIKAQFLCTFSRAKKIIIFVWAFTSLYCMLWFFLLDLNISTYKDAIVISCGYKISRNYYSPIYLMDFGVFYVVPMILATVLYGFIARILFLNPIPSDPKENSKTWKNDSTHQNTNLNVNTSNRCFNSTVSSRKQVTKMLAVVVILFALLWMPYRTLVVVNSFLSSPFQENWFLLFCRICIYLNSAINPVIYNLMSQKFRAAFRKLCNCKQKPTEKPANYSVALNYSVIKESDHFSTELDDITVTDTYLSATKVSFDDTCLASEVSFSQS
Progesterone receptor (Homo sapiens), sequence (P06401 whole entry, looked up): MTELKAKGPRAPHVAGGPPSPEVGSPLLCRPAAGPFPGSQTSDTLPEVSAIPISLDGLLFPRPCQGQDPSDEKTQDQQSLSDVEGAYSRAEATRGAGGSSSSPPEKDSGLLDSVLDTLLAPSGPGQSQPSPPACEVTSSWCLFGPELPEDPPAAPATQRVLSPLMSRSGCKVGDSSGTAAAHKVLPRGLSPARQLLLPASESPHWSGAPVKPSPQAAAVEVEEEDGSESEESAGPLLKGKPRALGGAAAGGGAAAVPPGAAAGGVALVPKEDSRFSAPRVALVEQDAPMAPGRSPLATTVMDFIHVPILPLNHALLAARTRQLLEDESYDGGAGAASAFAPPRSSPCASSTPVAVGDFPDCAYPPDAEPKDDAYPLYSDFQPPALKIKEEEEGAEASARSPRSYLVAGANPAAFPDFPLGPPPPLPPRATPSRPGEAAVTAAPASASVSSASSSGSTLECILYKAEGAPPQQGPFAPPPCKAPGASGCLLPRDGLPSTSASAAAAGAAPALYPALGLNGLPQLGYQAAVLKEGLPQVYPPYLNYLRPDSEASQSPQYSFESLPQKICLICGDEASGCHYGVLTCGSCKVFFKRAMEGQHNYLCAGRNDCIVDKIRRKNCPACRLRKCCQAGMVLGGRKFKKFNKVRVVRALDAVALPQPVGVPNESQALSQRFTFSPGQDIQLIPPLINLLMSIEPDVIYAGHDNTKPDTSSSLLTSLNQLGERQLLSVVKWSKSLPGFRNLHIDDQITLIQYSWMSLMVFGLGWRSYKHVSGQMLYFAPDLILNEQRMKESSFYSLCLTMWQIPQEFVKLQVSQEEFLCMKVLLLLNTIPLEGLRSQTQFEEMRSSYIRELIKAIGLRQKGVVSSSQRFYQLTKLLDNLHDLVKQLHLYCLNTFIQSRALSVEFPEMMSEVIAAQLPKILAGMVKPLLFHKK
Nuclear receptor subfamily 1 group I member 2 (Rattus norvegicus), sequence (Q9R1A7 whole entry, looked up): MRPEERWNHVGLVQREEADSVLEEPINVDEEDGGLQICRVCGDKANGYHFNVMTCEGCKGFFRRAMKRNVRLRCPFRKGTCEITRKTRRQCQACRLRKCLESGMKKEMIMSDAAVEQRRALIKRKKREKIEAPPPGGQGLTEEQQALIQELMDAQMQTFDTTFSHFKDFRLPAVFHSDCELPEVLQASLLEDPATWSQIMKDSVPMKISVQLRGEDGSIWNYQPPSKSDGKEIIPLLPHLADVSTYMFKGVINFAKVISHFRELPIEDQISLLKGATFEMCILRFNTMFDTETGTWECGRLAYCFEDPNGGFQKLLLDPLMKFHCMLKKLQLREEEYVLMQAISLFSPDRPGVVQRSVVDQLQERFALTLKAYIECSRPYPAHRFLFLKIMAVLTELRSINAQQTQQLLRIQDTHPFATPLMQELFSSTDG

In the case of `CC(C)Cc1ccc(C(C)C(=O)O)cc1` (centres undefined), the result in experiment [1], in experiment [8] and in experiment [9] was inactive. The Potency result in experiment [2], in experiment [3], in [4], in [5], in experiment [6] and in experiment [7] was “inactive” each time. In addition, the Potency result in experiment [10], in [11], in experiment [12], in experiment [13] and in [14] was “inactive” each time.
With `Cc1cnc(NC(=O)C2=C(O)c3ccccc3S(=O)(=O)N2C)s1`, the Potency in [2] was 43.4 µM (active) and inactive; in experiment [12], 61.3 µM (active) and inactive. Moreover, the Potency entry in experiment [3], in experiment [4], in [5], in experiment [6], in experiment [10] and in experiment [15] was “inactive” throughout. Further, the Potency result in experiment [11] and in experiment [13] was “inactive” each time. Further, the compound was classed as inactive in experiment [8] and in experiment [9].
As to `C[C@]12CC[C@@H]3c4ccc(O)cc4CC[C@H]3[C@@H]1CCC2=O`, the Potency result in experiment [2], in experiment [3], in experiment [5], in experiment [6], in [16] and in experiment [7] was “inactive” each time. Further, the Potency result in [10], in [15], in [11], in experiment [12] and in [13] was “inactive” throughout. Also, the result in experiment [8] and in [9] was inactive.
For `CC(C)CC(C)CC(O)CC(C)C` (centres undefined), the Potency result in [2], in experiment [3], in experiment [4], in [5], in [6] and in [16] was “inactive” throughout. Besides, the Potency entry in experiment [10], in experiment [15], in [11], in [12], in experiment [13] and in experiment [14] was “inactive” each time. In addition, the compound was classed as inactive in [8] and in experiment [9].
Regarding `C[C@]12C=CC(=O)C=C1CC[C@@H]1[C@@H]2C(=O)C[C@@]2(C)[C@H]1CC[C@]2(O)C(=O)CO`, the call in experiment [1], in [8] and in experiment [17] was inactive. For the same compound, the Potency entry in experiment [2], in experiment [3], in experiment [5], in [6], in experiment [16] and in experiment [7] was “inactive” each time. In addition, the Potency entry in experiment [15], in [11] and in experiment [13] was “inactive” in each case.
`NCCNc1cccc2ccccc12`: the Potency entry in experiment [2], in [3], in [4], in experiment [6], in experiment [16] and in experiment [10] was “inactive” in each case. Further, the Potency entry in experiment [11], in experiment [13], in [14] and in experiment [19] was “inactive” in each case. Also, the compound was classed as inactive in [8] and in [9]. For the same compound, the Potency in experiment [15] was 50.1 µM (active) and inactive; in experiment [12], 66.9 µM (active) and inactive. Further, the max activation in experiment [18] was -4.28% (inactive).
Regarding `COC(=O)c1ccc(C=O)cc1`, the Potency result in experiment [2], in [3], in [4], in experiment [5], in [6] and in [16] was “inactive” each time. Further, the Potency result in experiment [7], in experiment [15], in experiment [11], in experiment [12], in experiment [13] and in experiment [14] was “inactive” throughout. Moreover, the compound was classed as inactive in experiment [8] and in experiment [17].
